Laboratory results: PubChem BioAssay AID1159580 (chemical genetic matrix, 2015)
Screen size: about 5,500 compounds; about 2,000 (36%) were called active. Not shown: some 18% with an inconclusive outcome. Some of the results follow. Values without a mark were called inactive. Cut-off read from the data, not from the text of the source: active = normalized growth mostly below about 0.91 (no sharp cut-off); inconclusive = no clear call, values can overlap the other calls; inactive = mostly above about 0.92.

Assay: chemical genetic growth profiling, strain panel (AID 1159580);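 note: tested at 20 µM; growth read once vehicle control cultures reached saturation at 30 °C; 1 = growth at the plate median or of vehicle wells; lower values mean less growth of the strain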
Settings: growth OD
[1] = S. cerevisiae deletion strains, locus YAL013W, strain DEP1, active compounds read low
[2] = S. cerevisiae deletion strains, locus YBR229C, strain ROT2, active compounds read low
[3] = S. cerevisiae deletion strains, locus YDL101C, strain DUN1, active compounds read low
[4] = S. cerevisiae deletion strains, locus YDR150W, strain NUM1, active compounds read low
[5] = S. cerevisiae deletion strains, locus YEL061C, strain CIN8, active compounds read low
[6] = S. cerevisiae deletion strains, locus YGR078C, strain PAC10, active compounds read low
[7] = S. cerevisiae deletion strains, locus YHR030C, strain SLT2, active compounds read low
[8] = S. cerevisiae deletion strains, locus YHR087W, strain rtc3, active compounds read low
[9] = S. cerevisiae deletion strains, locus YJL187C, strain SWE1, active compounds read low
[10] = S. cerevisiae deletion strains, locus YJR043C, strain POL32, active compounds read low
[11] = S. cerevisiae deletion strains, locus YJR075W, strain HOC1, active compounds read low
[12] = S. cerevisiae deletion strains, locus YKL190W, strain CNB1, active compounds read low
[13] = S. cerevisiae deletion strains, locus YLR039C, strain RIC1, active compounds read low
[14] = S. cerevisiae deletion strains, locus YLR058C, strain SHM2 (second series), active compounds read low
[15] = S. cerevisiae deletion strains, locus YLR085C, strain ARP6, active compounds read low
[16] = S. cerevisiae deletion strains, locus YLR262C, strain YPT6, active compounds read low
[17] = S. cerevisiae deletion strains, locus YML094W, strain GIM5, active compounds read low
[18] = S. cerevisiae deletion strains, locus YMR219W, strain ESC1, active compounds read low
[19] = S. cerevisiae deletion strains, locus YMR263W, strain SAP30, active compounds read low
[20] = S. cerevisiae deletion strains, locus YMR307W, strain GAS1, active compounds read low
[21] = S. cerevisiae deletion strains, locus YNL153C, strain GIM3, active compounds read low
[22] = S. cerevisiae deletion strains, locus YNL298W, strain CLA4 (second series), active compounds read low
[23] = S. cerevisiae deletion strains, locus YNL322C, strain KRE1, active compounds read low
[24] = S. cerevisiae deletion strains, locus YNR030W, strain Alg12, active compounds read low
[25] = S. cerevisiae deletion strains, locus YPL055C, strain LGE1, active compounds read low
[26] = S. cerevisiae deletion strains, locus YPL241C, strain CIN2, active compounds read low
[27] = S. cerevisiae deletion strains, locus YPR135W, strain CTF4, active compounds read low
[28] = S. cerevisiae strains, strain wild type, active compounds read low
[29] = S. cerevisiae deletion strains, locus YAL040C, strain CLN3, active compounds read low
[30] = S. cerevisiae deletion strains, locus YDR363W, strain ESC2, active compounds read low
[31] = S. cerevisiae deletion strains, locus YER002W, strain NOP16, active compounds read low
[32] = S. cerevisiae deletion strains, locus YNL175C, strain NOP13, active compounds read low
[33] = S. cerevisiae deletion strains, locus YNL197C, strain WHI3, active compounds read low
[34] = S. cerevisiae deletion strains, locus YNL224C, strain SQS1, active compounds read low
[35] = S. cerevisiae deletion strains, locus YOR083W, strain WHI5 (second series), active compounds read low
[36] = S. cerevisiae deletion strains, locus YNL128W, strain TEP1, active compounds read low
[37] = S. cerevisiae deletion strains, locus YOL006C, strain TOP1, active compounds read low

SMILES: CN(C(=O)Nc1ccccc1)n1cnc2ccccc2c1=O
- normalized growth [1]: 0.999
- normalized growth [2]: 1.03
- normalized growth [3]: 1
- normalized growth (S. cerevisiae deletion strains, locus YDL134C, strain PPH21, active compounds read low): 1.03
- normalized growth [4]: 0.917
- normalized growth [5]: 1.02
- normalized growth [6]: 1.01
- normalized growth [7]: 1.01
- normalized growth [8]: 0.994
- normalized growth [9]: 1.01
- normalized growth [10]: 0.998
- normalized growth [11]: 1.04
- normalized growth [12]: 1.01
- normalized growth [13]: 1
- normalized growth [14]: 1.02
- normalized growth [15]: 1.04
- normalized growth [16]: 1.01
- normalized growth [17]: 1.03
- normalized growth [18]: 1.01
- normalized growth [19]: 0.994
- normalized growth [20]: 0.98
- normalized growth [21]: 1.01
- normalized growth [22]: 1
- normalized growth [23]: 1.01
- normalized growth [24]: 1.01
- normalized growth [25]: 1.05
- normalized growth [26]: 1.02
- normalized growth [27]: 1
- normalized growth [28]: 1.01

SMILES: CCCCCCC(C)(C)c1ccc([C@@H]2C[C@H](O)CC[C@H]2CCCO)c(O)c1
- normalized growth [1]: 1.01
- normalized growth [29]: 0.993
- normalized growth [4]: 0.986
- normalized growth [30]: 1.02
- normalized growth [31]: 0.977
- normalized growth [20]: 1.01
- normalized growth [21]: 0.716 (active)
- normalized growth [32]: 0.915
- normalized growth [33]: 0.944
- normalized growth [34]: 0.922
- normalized growth [23]: 1.01
- normalized growth [35]: 0.897
- normalized growth [25]: 0.998

SMILES: CCCCCN(CCCCC)C(=O)C(CCC(=O)O)NC(=O)c1ccc(Cl)c(Cl)c1 (configuration not stated)
- normalized growth [1]: 1.01
- normalized growth [29]: 1
- normalized growth (S. cerevisiae deletion strains, locus YCL061C, strain MRC1 (second series), active compounds read low): 1
- normalized growth [4]: 0.993
- normalized growth [30]: 1.03
- normalized growth [31]: 0.991
- normalized growth [7]: 0.993
- normalized growth (S. cerevisiae deletion strains, locus YHR079C, strain IRE1, active compounds read low): 0.986
- normalized growth (S. cerevisiae deletion strains, locus YJL095W, strain BCK1, active compounds read low): 1.01
- normalized growth (S. cerevisiae deletion strains, locus YJR066W, strain TOR1, active compounds read low): 0.97
- normalized growth [11]: 1.02
- normalized growth (S. cerevisiae deletion strains, locus YLR113W, strain HOG1, active compounds read low): 0.952
- normalized growth [20]: 0.992
- normalized growth [36]: 0.963
- normalized growth [32]: 0.995
- normalized growth (S. cerevisiae deletion strains, locus YNL183C, strain NPR1, active compounds read low): 0.949
- normalized growth [33]: 0.986
- normalized growth [34]: 0.985
- normalized growth [35]: 0.95
- normalized growth (S. cerevisiae deletion strains, locus YOR231W, strain MKK1, active compounds read low): 0.983
- normalized growth [25]: 0.983
- normalized growth (S. cerevisiae deletion strains, locus YPL256C, strain CLN2, active compounds read low): 0.987

SMILES: COC(=O)c1cc([N+](=O)[O-])ccc1N1CCOCC1
- normalized growth [1]: 1.01
- normalized growth [2]: 1
- normalized growth [3]: 1.01
- normalized growth [4]: 0.98
- normalized growth [5]: 1.01
- normalized growth [6]: 1.01
- normalized growth [7]: 1.09
- normalized growth [8]: 1.02
- normalized growth [9]: 1
- normalized growth [10]: 0.991
- normalized growth [11]: 0.988
- normalized growth [12]: 1.01
- normalized growth [13]: 1.02
- normalized growth [14]: 1
- normalized growth [15]: 1.06
- normalized growth [16]: 1.01
- normalized growth [17]: 1.03
- normalized growth [18]: 1
- normalized growth [19]: 1
- normalized growth [20]: 1.06
- normalized growth [21]: 0.995
- normalized growth [22]: 1.05
- normalized growth [23]: 0.993
- normalized growth [24]: 1.03
- normalized growth [37]: 1.06
- normalized growth [25]: 1.02
- normalized growth [26]: 1.06
- normalized growth [27]: 1.04
- normalized growth [28]: 1.01

SMILES: COc1cc([N+](=O)[O-])ccc1N1CCCC1
- normalized growth [1]: 0.898 (active)
- normalized growth [2]: 0.941
- normalized growth [3]: 0.882 (active)
- normalized growth [4]: 0.898
- normalized growth [5]: 0.912
- normalized growth [6]: 0.882 (active)
- normalized growth [7]: 0.302 (active)
- normalized growth [8]: 0.979
- normalized growth [9]: 0.902 (active)
- normalized growth [10]: 0.951
- normalized growth [11]: 0.933
- normalized growth [13]: 0.554 (active)
- normalized growth [14]: 0.929 (active)
- normalized growth [15]: 0.605 (active)
- normalized growth [16]: 0.661 (active)
- normalized growth [17]: 0.865 (active)
- normalized growth [18]: 0.934 (active)
- normalized growth [19]: 0.928
- normalized growth [20]: 0.445 (active)
- normalized growth [36]: 0.931
- normalized growth [21]: 0.913 (active)
- normalized growth [22]: 0.775 (active)
- normalized growth [23]: 0.916 (active)
- normalized growth [24]: 0.862 (active)
- normalized growth [37]: 0.522 (active)
- normalized growth [25]: 0.946
- normalized growth [26]: 0.858 (active)
- normalized growth [27]: 0.512 (active)
- normalized growth [28]: 0.867 (active)
